Drawing on PubChem BioAssay (EPA / NIEHS), this text covers outcome and AC50 for four compounds.

A short description of assay [1]: ATG_DR4_LXR_CIS: Attagene CIS-FACTORIAL HepG2 Assay for human Liver X Receptor (LXR), DR4 submotif (AID 2282929). The following applies: HepG2 Attagene DR4 cis-reporter, mRNA transcription; AC50: actives raise or lower the signal unless noted; outcome: actives raise or lower the signal unless noted. The method, boiled down: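 Cells were transfected with multiple reporter transcription units, exposed to chemicals for 24 hours, then lysed for RNA. Reporter mRNA induction was measured by RT-PCR with capillary electrophoresis detection and fitted in both directions relative to DMSO.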

The nature of assay [2]: ATG_AP_1_CIS: Attagene CIS-FACTORIAL HepG2 Assay for human Activator Protein 1 (AP-1) (AID 2282931). The following applies: HepG2 Attagene cis-factorial AP-1 reporter mRNA; actives raise or lower the signal. In a few lines: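 Endogenous transcription-factor activity in human HepG2 liver cells is read through a cis-promoter reporter transcript, sampled 24 h after dosing. Detection uses RT-PCR with capillary electrophoresis; values come from bidirectional fitting relative to DMSO.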

Assay [3] is described as follows: ATG_AP_2_CIS: Attagene CIS-FACTORIAL HepG2 Assay for human Activator Protein 2 (AP-2) (AID 2282932). The conditions noted are these: HepG2 AP-2 cis-reporter, Attagene transcription factor profiling; AC50: actives raise or lower the signal unless noted; outcome: actives raise or lower the signal unless noted. The method, boiled down: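 HepG2 cells were transiently transfected with multiple cis-promoter reporter transcription units and dosed for 24 h. Reporter mRNA was measured by RT-PCR with capillary electrophoresis fluorescence; bidirectional fits relative to DMSO baseline.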

A short description of assay [4]: ATG_BRE_CIS: Attagene CIS-FACTORIAL HepG2 Assay for human Bone Morphogenetic Protein (BMP) Response Element (BRE) (AID 2282933). The following applies: HepG2 BMP response element reporter, Attagene transcription factor profiling; actives raise or lower the signal. In a few lines: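 Gain- or loss-of-signal was derived by bidirectional fitting against DMSO controls. The signal came from reporter mRNA, measured by RT-PCR and capillary electrophoresis, in HepG2 cells transiently carrying multiple reporter units and dosed for 24 h.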

Assay [5] deals with Transcription factor E2F1 (Homo sapiens) (UniProt Q01094). As to the kind of experiment: ATG_E2F_CIS: Attagene CIS-FACTORIAL HepG2 Assay for human E2F Transcription Factor 1 (AID 2282935). The conditions noted are these: HepG2 Attagene cis-reporter, E2F reporter RNA transcripts; actives raise or lower the signal. The method, boiled down: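 HepG2 cells transiently transfected with multiplexed cis-element reporter units, dosed for 24 h. Reporter mRNA measured by RT-PCR, 6-FAM primer-extension labeling, HpaI digestion and capillary electrophoresis; bidirectional fit versus DMSO baseline.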
Chain of Transcription factor E2F1 (Homo sapiens) (Q01094 whole entry, looked up): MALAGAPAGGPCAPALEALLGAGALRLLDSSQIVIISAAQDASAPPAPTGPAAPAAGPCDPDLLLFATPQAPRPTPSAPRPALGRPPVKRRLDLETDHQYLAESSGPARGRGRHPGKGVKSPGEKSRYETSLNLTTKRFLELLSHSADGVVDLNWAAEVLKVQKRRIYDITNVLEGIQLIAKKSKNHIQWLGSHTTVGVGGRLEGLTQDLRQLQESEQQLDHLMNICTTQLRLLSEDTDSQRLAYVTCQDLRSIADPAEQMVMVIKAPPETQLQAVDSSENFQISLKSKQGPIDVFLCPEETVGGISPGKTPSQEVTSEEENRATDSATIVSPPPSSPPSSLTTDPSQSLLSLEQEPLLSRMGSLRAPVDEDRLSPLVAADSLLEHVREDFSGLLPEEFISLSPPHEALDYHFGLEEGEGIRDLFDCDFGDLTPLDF

Assay [6] is described as follows: ATG_M_61_CIS: Attagene CIS-FACTORIAL HepG2 Assay for M61 Transcription Factor (Internal Marker) (AID 2282937). The following applies: HepG2 Attagene CIS-FACTORIAL M61 internal marker reporter; actives raise or lower the signal. In a few lines:
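Cells were transfected with reporter units under cis-regulatory promoters, treated with chemicals for 24 h, then lysed for RNA. Reporter transcripts were quantified by RT-PCR and capillary electrophoresis, and activity was fitted bidirectionally against DMSO.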

Assay [7] in a line: ATG_EGR_CIS: Attagene CIS-FACTORIAL HepG2 Assay for human Early Growth Response 1 (EGR1) (AID 2282938). The conditions noted are these: HepG2 Attagene CIS-FACTORIAL EGR reporter mRNA; actives raise or lower the signal. The method, boiled down: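 Endogenous TF activity in HepG2 liver cells was gauged through cis-promoter reporter constructs transiently transfected. After 24 h dosing, reporter mRNA was quantified by RT-PCR and capillary electrophoresis, and curves fitted in both directions versus DMSO.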

Assay [8] is described as follows: ATG_M_19_CIS: Attagene CIS-FACTORIAL HepG2 Assay for M19 Transcription Factor (Internal Marker) (AID 2282939). The following applies: HepG2 Attagene CIS-FACTORIAL M19 internal marker reporter; actives raise or lower the signal. In a few lines:
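Following a 24 h exposure, RNA from transfected HepG2 cells was reverse-transcribed, PCR-amplified with reporter-specific primers, end-labelled with 6-FAM and HpaI-digested before capillary separation. Values represent gain or loss versus DMSO.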

The nature of assay [9]: ATG_Ets_CIS: Attagene CIS-FACTORIAL HepG2 Assay for human Erythroblast Transformation Specific (ETS) (AID 2282941). The conditions noted are these: HepG2 ETS cis-reporter transcription; AC50: actives raise or lower the signal unless noted; outcome: actives raise or lower the signal unless noted. The method, boiled down:
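After transient cis-reporter transfection, HepG2 cells receive test chemical for 24 h. Reporter mRNA levels, measured by RT-PCR and capillary electrophoresis fluorescence, are analysed bidirectionally relative to the DMSO baseline.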

Assay [10] deals with Hepatocyte nuclear factor 3-beta (Homo sapiens) (UniProt Q9Y261). The assay is described as follows: ATG_FoxA2_CIS: Attagene CIS-FACTORIAL HepG2 Assay for human Forkhead box A2 (FOXA2) (AID 2282942). The conditions noted are these: HepG2 cis-reporter transcription factor activity, 24 h; actives raise or lower the signal. The method, boiled down:
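Endogenous transcription factor activity was read in HepG2 cells carrying transiently transfected cis-promoter reporter units. After 24 h dosing, reporter mRNA was quantified by RT-PCR and capillary electrophoresis, and values fitted bidirectionally versus DMSO.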

The nature of assay [11]: ATG_FoxO_CIS: Attagene CIS-FACTORIAL HepG2 Assay for human Forkhead box O (FoxO) (AID 2282943). The following applies: HepG2 Attagene cis-reporter, FoxO element, mRNA; actives raise or lower the signal. The method, boiled down:
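24 h chemical exposure, HepG2 with transient cis-MRTU transfection. RNA extraction, oligo(dT) RT, reporter-specific PCR, primer-extension labelling, HpaI digestion, CE fragment analysis; bidirectional fit, DMSO baseline.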

Assay [12] can be described thus: ATG_GATA_CIS: Attagene CIS-FACTORIAL HepG2 Assay for human GATA Binding Protein (AID 2282944). The conditions noted are these: HepG2 GATA cis-element reporter, Attagene multiplex mRNA; actives raise or lower the signal. The method, boiled down:
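DMSO serves as negative control and baseline for bidirectional fitting of reporter mRNA changes. HepG2 cells bearing transiently transfected cis-promoter reporters were exposed 24 h; transcripts detected via RT-PCR and capillary electrophoresis.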

Assay [13] in a line: ATG_GLI_CIS: Attagene CIS-FACTORIAL HepG2 Assay for human Zinc Finger Protein GLI1 (AID 2282945). The conditions noted are these: HepG2, Attagene cis-factorial reporter mRNA, GLI element; actives raise or lower the signal. The method, boiled down: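 HepG2 cells transiently transfected with cis-promoter multiplexed reporter units report endogenous transcription factor activity. After 24 h chemical exposure, reporter mRNA was quantified by RT-PCR, 6-FAM labelling, HpaI digestion and capillary electrophoresis, with bidirectional fitting against DMSO.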

The nature of assay [14]: ATG_ISRE_CIS: Attagene CIS-FACTORIAL HepG2 Assay for human Interferon Regulatory Factor 1 (IRF1) binding to an Interferon-Stimulated Response Element (ISRE) (AID 2282948). The following applies: HepG2 ISRE cis-reporter (Attagene), mRNA transcription readout; actives raise or lower the signal. In a few lines: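 Quantitation relies on labelled RT-PCR fragments separated by capillary electrophoresis. Human HepG2 cells bearing cis-promoter reporter constructs were treated 24 h; DMSO served as baseline for bidirectional fitting.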

Assay [15] has as its target Aryl hydrocarbon receptor (Homo sapiens) (UniProt P35869). As to the kind of experiment: ATG_Ahr_CIS: Attagene CIS-FACTORIAL HepG2 Assay for human Aryl Hydrocarbon Receptor (Ahr) (AID 2282930). The following applies: HepG2 AhR cis-factorial reporter transcription; actives raise or lower the signal. The method, boiled down:
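Following 24 h of chemical dosing, transfected HepG2 liver cells with cis-driven reporter units were lysed for RNA; reporter mRNA was quantified via RT-PCR and capillary electrophoresis, and responses fitted bidirectionally from DMSO.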

Assay [16] in a line: ATG_E_Box_CIS: Attagene CIS-FACTORIAL HepG2 Assay for human Enhancer Box (E-box) (AID 2282936). The conditions noted are these: HepG2 E-box cis-reporter transcription, actives raise or lower the signal. The method, boiled down: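 HepG2 cells transiently transfected with multiplexed cis-element reporter units sensing endogenous transcription factor activity; 24 h compound exposure. Reporter mRNA measured by RT-PCR, 6-FAM primer extension, HpaI digestion and capillary electrophoresis; bidirectional fit versus DMSO.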

Assay [17] can be described thus: ATG_ERE_CIS: Attagene CIS-FACTORIAL HepG2 Assay for Estrogen Response Element (ERE) (AID 2282940). The conditions noted are these: HepG2 ERE cis-reporter, Attagene RNA transcript; actives raise or lower the signal. The method, boiled down: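 HepG2, transient cis-reporter units, 24 h exposure. RNA isolated, oligo(dT) RT, reporter-specific PCR, FAM extension, HpaI cut, CE detection. Gain/loss-of-signal vs DMSO.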

Assay [18] in a line: ATG_GRE_CIS: Attagene CIS-FACTORIAL HepG2 Assay for human Glucocorticoid Response Elements (GRE) (AID 2282947). The conditions noted are these: HepG2 GRE cis-reporter, Attagene multiplex mRNA; AC50: actives raise or lower the signal unless noted; outcome: actives raise or lower the signal unless noted. In a few lines:
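HepG2 cells transiently transfected with multiple cis-promoter reporter units measure endogenous TF activity; 24 h compound exposure. Reporter mRNA quantified by RT-PCR, FAM labelling, HpaI digestion and capillary electrophoresis; bidirectional fit vs DMSO baseline.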

Assay [19] deals with Retinoic acid receptor alpha (Homo sapiens) (UniProt P10276). The assay is described as follows: ATG_DR5_RAR_CIS: Attagene CIS-FACTORIAL HepG2 Assay for human Retinoic Acid Receptor Alpha (RARE), DR5 submotif (AID 2282934).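 As to AC50: reporter responds to endogenous RAR alpha beta and gamma in HepG2 not RARA alone.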 The following applies: HepG2 Attagene cis-factorial RARE DR5 reporter, mRNA; actives raise or lower the signal. In a few lines: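 Transfected HepG2 reporter cells are exposed to chemicals for 24 h. Then RNA is extracted and the DR5 element reporter transcript is measured by RT-PCR and capillary electrophoresis, with bidirectional curve fitting relative to DMSO.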
Chain of Retinoic acid receptor alpha (Homo sapiens) (P10276 whole entry, looked up): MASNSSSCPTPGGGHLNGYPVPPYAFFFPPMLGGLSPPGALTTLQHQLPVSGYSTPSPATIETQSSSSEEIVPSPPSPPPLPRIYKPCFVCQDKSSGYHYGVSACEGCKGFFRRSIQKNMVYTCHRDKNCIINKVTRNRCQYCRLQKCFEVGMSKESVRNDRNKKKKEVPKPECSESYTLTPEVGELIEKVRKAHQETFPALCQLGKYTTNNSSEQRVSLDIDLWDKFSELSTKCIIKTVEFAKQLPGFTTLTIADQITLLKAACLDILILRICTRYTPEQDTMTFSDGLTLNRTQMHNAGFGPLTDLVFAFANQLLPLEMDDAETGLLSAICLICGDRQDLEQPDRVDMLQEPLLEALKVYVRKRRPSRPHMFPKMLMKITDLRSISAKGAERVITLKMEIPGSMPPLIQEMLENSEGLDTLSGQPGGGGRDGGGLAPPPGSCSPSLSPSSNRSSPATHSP

The structures appear in SMILES notation. “And” between values parts separate entries of the source, which are not always exact repeats. Equal values may be shown once. Some compounds were tested as several samples or in several runs, with calls that do not always agree. The source made the active and inactive calls. The calls were made as follows: active = hit-call score of the fitted dose curve at least 0.9, where 1 is the maximum; inactive = score below 0.9.

Chain of Hepatocyte nuclear factor 3-beta (Homo sapiens) (Q9Y261 whole entry, looked up): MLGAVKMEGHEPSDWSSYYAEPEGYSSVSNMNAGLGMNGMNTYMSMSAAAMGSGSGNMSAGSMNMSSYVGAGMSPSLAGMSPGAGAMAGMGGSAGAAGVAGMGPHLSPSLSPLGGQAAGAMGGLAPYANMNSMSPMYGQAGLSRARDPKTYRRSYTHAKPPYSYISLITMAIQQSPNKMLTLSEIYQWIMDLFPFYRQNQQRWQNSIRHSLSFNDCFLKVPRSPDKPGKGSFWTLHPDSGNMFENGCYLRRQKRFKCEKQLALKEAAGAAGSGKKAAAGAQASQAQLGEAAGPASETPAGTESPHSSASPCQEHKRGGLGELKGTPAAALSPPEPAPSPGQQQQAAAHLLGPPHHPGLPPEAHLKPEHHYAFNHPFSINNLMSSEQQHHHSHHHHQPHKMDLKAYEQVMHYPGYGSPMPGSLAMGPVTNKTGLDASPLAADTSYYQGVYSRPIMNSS
Chain of Aryl hydrocarbon receptor (Homo sapiens) (P35869 whole entry, looked up): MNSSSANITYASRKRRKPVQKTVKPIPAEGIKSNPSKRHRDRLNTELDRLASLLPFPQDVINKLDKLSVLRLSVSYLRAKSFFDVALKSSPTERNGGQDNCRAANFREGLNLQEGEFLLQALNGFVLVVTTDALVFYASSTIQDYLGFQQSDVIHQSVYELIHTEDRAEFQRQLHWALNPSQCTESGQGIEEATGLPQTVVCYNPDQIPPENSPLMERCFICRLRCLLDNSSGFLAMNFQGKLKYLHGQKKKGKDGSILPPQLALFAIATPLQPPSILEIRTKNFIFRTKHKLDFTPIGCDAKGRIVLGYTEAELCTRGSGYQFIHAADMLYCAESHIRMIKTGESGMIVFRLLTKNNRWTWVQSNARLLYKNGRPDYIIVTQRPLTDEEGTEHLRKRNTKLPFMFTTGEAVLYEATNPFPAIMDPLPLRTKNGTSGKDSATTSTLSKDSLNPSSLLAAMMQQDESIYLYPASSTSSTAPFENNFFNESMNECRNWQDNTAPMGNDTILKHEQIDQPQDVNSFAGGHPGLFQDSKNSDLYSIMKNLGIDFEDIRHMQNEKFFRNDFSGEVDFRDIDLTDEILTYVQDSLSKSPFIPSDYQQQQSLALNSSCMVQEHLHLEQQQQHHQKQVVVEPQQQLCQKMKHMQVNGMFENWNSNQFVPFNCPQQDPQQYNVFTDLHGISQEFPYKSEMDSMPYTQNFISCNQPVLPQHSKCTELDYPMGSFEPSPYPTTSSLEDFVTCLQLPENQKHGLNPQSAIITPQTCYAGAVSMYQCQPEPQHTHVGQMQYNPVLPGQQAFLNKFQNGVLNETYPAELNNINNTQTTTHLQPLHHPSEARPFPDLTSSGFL

For the compound `CCCCC(CC)C(=O)O` (stereo not drawn), the outcome in assay [1], in [2], in assay [3], in [4], in [5] and in assay [6] was inactive. The compound was classed as inactive in [7], in assay [8], in assay [9], in assay [10], in [11] and in assay [12]. In addition, the outcome in assay [13] and in assay [14] was inactive.
The term AC50 denotes the midpoint of the concentration-response curve, whichever way the signal moves. For `O=S(=O)(c1ccc(OCc2ccccc2)cc1)c1ccccc1O`, the AC50 was 33.4 µM (active) in [1]; 46.8 µM (active) in assay [15]; 33.4 µM (active) in assay [7]; 33.4 µM (active) in [9]; 50.8 µM (active) in [11]; 55.4 µM (active) in assay [12]. Further, the AC50 is 51.1 µM (active) in [13], 42.4 µM (active) in assay [18] and 48.7 µM (active) in [14]. Further, the compound was classed as inactive in assay [2], in assay [3], in [4], in assay [5], in assay [16] and in assay [6]. For the same compound, the call in [17] was inactive.
For the compound `Oc1c(Cl)cc(Cl)cc1Sc1cc(Cl)cc(Cl)c1O`, the compound was classed as inactive in [1], in [15], in assay [2], in assay [3], in assay [5] and in assay [6]. In addition, the compound was classed as inactive in assay [7], in assay [8], in assay [17], in assay [9], in assay [10] and in assay [11]. Also, the result in assay [12], in [13], in assay [18] and in assay [14] was inactive. Moreover, the AC50 in assay [4] was 1.9 µM (active).
Take `CC(C)c1c(C(=O)Nc2ccccc2)c(-c2ccccc2)c(-c2ccc(F)cc2)n1CC[C@@H](O)C[C@@H](O)CC(=O)O`: the concentration at half-maximal activity (AC50) was 136 µM (active) and 42.6 µM (active) in [1]; 161 µM (active) in assay [19]; 94.5 µM (active) and 28.3 µM (active) in assay [7]. The result in [2], in assay [3], in [4], in assay [19], in [5] and in [6] was inactive. Moreover, the compound was classed as inactive in assay [9], in assay [10], in assay [11], in assay [12], in assay [13] and in [18]. Moreover, in assay [14], the result was inactive.
